Laboratory results published in PubChem BioAssay (NCI).
Compounds without any hit were thinned out: in the full panel of roughly 83,000, 20% have a hit.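 Method: cells in 96-well plates; compound added at one concentration; 48 h incubation; percent growth measured; values under 10 scored active.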 Active and inactive are the calls of the source.

Legend:
Experiment in all cases: NCI-60 one-dose screen, 48 h (100 = growth as untreated, 0 = no growth, -100 = all killed)
Settings in all cases: 10 µM unless noted
EKVX NSCLC = test system: EKVX NSCLC
SN12C renal = test system: SN12C renal
UO-31 renal = test system: UO-31 renal
ACHN renal = test system: ACHN renal
CAKI-1 renal = test system: CAKI-1 renal
A498 renal = test system: A498 renal
CCRF-CEM leukemia = test system: CCRF-CEM leukemia
MOLT-4 leukemia = test system: MOLT-4 leukemia
SR leukemia = test system: SR leukemia
RPMI-8226 leukemia = test system: RPMI-8226 leukemia
OVCAR-8 ovarian = test system: OVCAR-8 ovarian
OVCAR-5 ovarian = test system: OVCAR-5 ovarian
OVCAR-4 ovarian = test system: OVCAR-4 ovarian
SK-OV-3 ovarian = test system: SK-OV-3 ovarian
IGROV1 ovarian = test system: IGROV1 ovarian
OVCAR-3 ovarian = test system: OVCAR-3 ovarian
HS 578T breast = test system: HS 578T breast
NCI/ADR-RES ovarian = test system: NCI/ADR-RES ovarian
T-47D breast = test system: T-47D breast

Measured: growth

C#C[C@]1(O)CC[C@H]2[C@@H]3CC=C4c5sc(Nc6ccc(Cl)cn6)nc5CC[C@]4(C)[C@H]3CC[C@@]21C
inactive: EKVX NSCLC 42.3% | SN12C renal 79.5% | UO-31 renal 40% | ACHN renal 53.6% | CAKI-1 renal 29.1% | CCRF-CEM leukemia 15.1% | OVCAR-8 ovarian 49.6% | OVCAR-5 ovarian 75.8% | OVCAR-4 ovarian 65.3% | SK-OV-3 ovarian 35.9% | IGROV1 ovarian 71.5% | OVCAR-3 ovarian 74.3% | NCI/ADR-RES ovarian 54.1% | T-47D breast 68.8%
active: A498 renal -6.58% | MOLT-4 leukemia 2.85% | SR leukemia 7.04% | RPMI-8226 leukemia -21.2% | HS 578T breast -2.9%

COc1ccc(/C=N/Nc2ccnc3cc(Cl)ccc23)cc1Cl
active: SN12C renal -70.8% | UO-31 renal -90% | ACHN renal -99.8% | CAKI-1 renal -83.5% | CCRF-CEM leukemia -19.8% | MOLT-4 leukemia -25.3% | SR leukemia -9.69% | RPMI-8226 leukemia -37.8% | OVCAR-8 ovarian -57.6% | OVCAR-5 ovarian -71.9% | OVCAR-4 ovarian -60.7% | IGROV1 ovarian -59.5% | OVCAR-3 ovarian -92.2% | HS 578T breast -53.5% | NCI/ADR-RES ovarian 0.936% | T-47D breast -62%
inactive: EKVX NSCLC 12.2% | A498 renal 36.7% | SK-OV-3 ovarian 123%

COc1cc(OC)c(C2C(Cl)C(=O)N2Nc2ncnc3ccccc23)cc1OC (configuration not stated)
inactive: EKVX NSCLC 95.3% | SN12C renal 98.3% | UO-31 renal 78.8% | ACHN renal 90.5% | CAKI-1 renal 91.8% | A498 renal 97.2% | CCRF-CEM leukemia 102% | MOLT-4 leukemia 105% | SR leukemia 104% | RPMI-8226 leukemia 106% | OVCAR-8 ovarian 104% | OVCAR-5 ovarian 105% | OVCAR-4 ovarian 104% | SK-OV-3 ovarian 113% | IGROV1 ovarian 83.5% | OVCAR-3 ovarian 116% | HS 578T breast 107% | NCI/ADR-RES ovarian 105% | T-47D breast 96.1%

C#C[C@]1(O)CC[C@H]2[C@@H]3CC=C4c5sc(-c6ccc(F)cn6)nc5CC[C@]4(C)[C@H]3CC[C@@]21C
inactive: EKVX NSCLC 25.4% | SN12C renal 58.7% | UO-31 renal 52.7% | ACHN renal 47.2% | CAKI-1 renal 20.6% | OVCAR-8 ovarian 42.8% | OVCAR-5 ovarian 59.9% | OVCAR-4 ovarian 57.8% | SK-OV-3 ovarian 21.2% | IGROV1 ovarian 49.8% | OVCAR-3 ovarian 56.2% | NCI/ADR-RES ovarian 44.8% | T-47D breast 39.9%
active: A498 renal -24.7% | CCRF-CEM leukemia 8.87% | MOLT-4 leukemia -7.92% | SR leukemia -2.25% | RPMI-8226 leukemia -26% | HS 578T breast -16.2%

O=C1c2c(c3c4cccnc4[nH]c3c3ccc4ccccc4c23)C(=O)N1CCO
active: SR leukemia 9.85%
inactive: EKVX NSCLC 108% | SN12C renal 84.4% | UO-31 renal 56.1% | ACHN renal 48.3% | CAKI-1 renal 42.6% | A498 renal 57% | CCRF-CEM leukemia 42.8% | MOLT-4 leukemia 31.7% | RPMI-8226 leukemia 72.7% | OVCAR-8 ovarian 78% | OVCAR-5 ovarian 121% | OVCAR-4 ovarian 105% | SK-OV-3 ovarian 84.8% | IGROV1 ovarian 67.7% | HS 578T breast 121% | NCI/ADR-RES ovarian 87.2% | T-47D breast 37.2%

COc1cc(-c2ccc3ncnc(NC(C)c4ccccc4)c3c2)cnc1OC (configuration not stated)
inactive: EKVX NSCLC 19.5% | SN12C renal 39.1% | UO-31 renal 19.1% | ACHN renal 21% | CAKI-1 renal 16.4% | CCRF-CEM leukemia 56.3% | MOLT-4 leukemia 45.1% | SR leukemia 43.7% | RPMI-8226 leukemia 26.5% | OVCAR-8 ovarian 55.2% | OVCAR-5 ovarian 42.8% | OVCAR-4 ovarian 49% | SK-OV-3 ovarian 40.4% | HS 578T breast 21.1% | NCI/ADR-RES ovarian 58.8%
active: A498 renal -14.9% | IGROV1 ovarian -23.2% | T-47D breast 1.57%

Cc1ccc2ccc3ccc(C)nc3c2n1.Cc1ccc2ccc3ccc(C)nc3c2n1.Oc1c(Cl)cc(Cl)c2ccc(CN3CCCCC3)nc12.[Ru]
active: EKVX NSCLC -64.9% | SN12C renal -64.9% | UO-31 renal -89.8% | ACHN renal -95.6% | CAKI-1 renal -77.7% | A498 renal -88.7% | CCRF-CEM leukemia -47.9% | MOLT-4 leukemia -52.7% | RPMI-8226 leukemia -46% | OVCAR-4 ovarian -45.8% | SK-OV-3 ovarian -72.6% | IGROV1 ovarian -58.4% | OVCAR-3 ovarian -95.3% | HS 578T breast -42.4% | NCI/ADR-RES ovarian -24.4% | T-47D breast -55.8%

O=C1Nc2cc(Cl)ccc2/C1=C\c1ccc(OCc2ccc(Br)cc2F)cc1
inactive: CCRF-CEM leukemia 12.9% | MOLT-4 leukemia 22.7% | SR leukemia 27.4%
active: EKVX NSCLC -18.9% | SN12C renal -70.1% | UO-31 renal -68.7% | ACHN renal -83% | CAKI-1 renal -77.1% | A498 renal -75.8% | RPMI-8226 leukemia -24.3% | OVCAR-5 ovarian 6.67% | OVCAR-4 ovarian -54.3% | SK-OV-3 ovarian -36.9% | IGROV1 ovarian -88.8% | HS 578T breast -26.1% | NCI/ADR-RES ovarian -0.106% | T-47D breast -23.9%

N#Cc1nc(-c2ccccc2)oc1N1CCC(CO)C1 (configuration not stated)
inactive: EKVX NSCLC 77.4% | SN12C renal 97.1% | UO-31 renal 88.7% | ACHN renal 105% | CAKI-1 renal 90.2% | A498 renal 76.4% | MOLT-4 leukemia 108% | SR leukemia 110% | RPMI-8226 leukemia 103% | OVCAR-8 ovarian 103% | OVCAR-5 ovarian 93.2% | OVCAR-4 ovarian 99% | SK-OV-3 ovarian 121% | IGROV1 ovarian 93.1% | OVCAR-3 ovarian 104% | HS 578T breast 96.1% | NCI/ADR-RES ovarian 106% | T-47D breast 83%

O=C(CSc1nc2sc3c(c2c(=O)n1-c1ccc(Cl)cc1)CCCC3)NNC(=O)Nc1cccc(C(F)(F)F)c1
active: ACHN renal 6.86% | A498 renal -5.48% | MOLT-4 leukemia 8.64% | SR leukemia 5.49% | OVCAR-3 ovarian 5.17%
inactive: EKVX NSCLC 31.5% | SN12C renal 14.6% | UO-31 renal 13.2% | CAKI-1 renal 13.7% | CCRF-CEM leukemia 17.1% | OVCAR-8 ovarian 22.1% | OVCAR-4 ovarian 22.5% | SK-OV-3 ovarian 62.1% | IGROV1 ovarian 24.4% | HS 578T breast 56.9% | NCI/ADR-RES ovarian 32.2% | T-47D breast 13.2%

CCOC(=O)c1c(Nc2ccccc2)nn2c(-c3ccco3)c(C#N)cnc12
inactive: EKVX NSCLC 75.7% | SN12C renal 92.9% | UO-31 renal 71% | ACHN renal 56.5% | CAKI-1 renal 90.1% | A498 renal 45.1% | CCRF-CEM leukemia 82.4% | MOLT-4 leukemia 92.2% | OVCAR-8 ovarian 82.1% | OVCAR-5 ovarian 109% | OVCAR-4 ovarian 86.6% | SK-OV-3 ovarian 109% | IGROV1 ovarian 100% | OVCAR-3 ovarian 131% | HS 578T breast 72% | NCI/ADR-RES ovarian 80% | T-47D breast 87.8%

c1ccc(CNc2ncnc3ccc(-c4cnc5[nH]ncc5c4)cc23)cc1
active: A498 renal -8.94% | IGROV1 ovarian 9.48%
inactive: EKVX NSCLC 46.6% | SN12C renal 56.6% | UO-31 renal 35% | ACHN renal 34.5% | CAKI-1 renal 36.3% | CCRF-CEM leukemia 73.1% | MOLT-4 leukemia 34.6% | RPMI-8226 leukemia 60.8% | OVCAR-5 ovarian 61.8% | OVCAR-4 ovarian 79.4% | SK-OV-3 ovarian 72.1% | OVCAR-3 ovarian 67.1% | HS 578T breast 45% | NCI/ADR-RES ovarian 81.9% | T-47D breast 18.5%

O=C(CCCN1C(=O)/C(=C/c2ccccc2F)SC1=S)N1CCOCC1
inactive: EKVX NSCLC 89.5% | SN12C renal 87.6% | UO-31 renal 72.2% | ACHN renal 78.1% | CAKI-1 renal 89.2% | A498 renal 82.8% | MOLT-4 leukemia 91.3% | SR leukemia 68% | RPMI-8226 leukemia 75.1% | OVCAR-5 ovarian 94.5% | OVCAR-4 ovarian 88.4% | SK-OV-3 ovarian 114% | IGROV1 ovarian 84.4% | OVCAR-3 ovarian 112% | HS 578T breast 99.4% | NCI/ADR-RES ovarian 104% | T-47D breast 45.6%

Cc1c(NC(=O)CSc2nc3sc4c(c3c(=O)n2-c2ccc(Cl)cc2)CCCC4)c(=O)n(-c2ccccc2)n1C
inactive: EKVX NSCLC 97.3% | SN12C renal 88.9% | UO-31 renal 72.8% | ACHN renal 90.8% | CAKI-1 renal 65.1% | A498 renal 62.6% | CCRF-CEM leukemia 98.2% | MOLT-4 leukemia 71.3% | SR leukemia 86.1% | RPMI-8226 leukemia 86.7% | OVCAR-5 ovarian 99.6% | OVCAR-4 ovarian 91.9% | SK-OV-3 ovarian 93.8% | IGROV1 ovarian 84.9% | OVCAR-3 ovarian 100% | HS 578T breast 88.3% | NCI/ADR-RES ovarian 101% | T-47D breast 90.1%

C/C(=C(/c1ccc(Cl)cc1)c1ccc(OCCN)cc1)c1ccc(C)cc1
inactive: EKVX NSCLC 98.8% | SN12C renal 95.7% | UO-31 renal 83.2% | ACHN renal 96.6% | CAKI-1 renal 86.6% | A498 renal 97.4% | CCRF-CEM leukemia 98.9% | MOLT-4 leukemia 96.4% | SR leukemia 88.6% | OVCAR-8 ovarian 100% | OVCAR-5 ovarian 101% | OVCAR-4 ovarian 97% | SK-OV-3 ovarian 120% | IGROV1 ovarian 100% | HS 578T breast 96.7% | NCI/ADR-RES ovarian 111% | T-47D breast 96.8%

OC1CCN(CCCOc2c3ccc(Cl)cc3nc3c2oc2ccc(Cl)cc23)CC1
inactive: EKVX NSCLC 34.7% | SN12C renal 23.2% | OVCAR-8 ovarian 27.7% | OVCAR-4 ovarian 55% | SK-OV-3 ovarian 50.8% | OVCAR-3 ovarian 46.5% | HS 578T breast 20.5% | NCI/ADR-RES ovarian 32.4% | T-47D breast 52.3%
active: UO-31 renal 7.4% | ACHN renal -98.4% | CAKI-1 renal 3.71% | A498 renal -7.6% | CCRF-CEM leukemia -28.8% | MOLT-4 leukemia 0.17% | SR leukemia -39.3% | RPMI-8226 leukemia -8.79% | IGROV1 ovarian 9.03%

Clc1ccc2c(NCCCn3ccnc3)c3oc4ccccc4c3nc2c1
inactive: EKVX NSCLC 16.1% | SN12C renal 33.2% | UO-31 renal 36.2% | ACHN renal 18.1% | CAKI-1 renal 22.1% | CCRF-CEM leukemia 37.4% | MOLT-4 leukemia 13.3% | RPMI-8226 leukemia 26.4% | OVCAR-8 ovarian 32.1% | OVCAR-4 ovarian 55% | SK-OV-3 ovarian 104% | IGROV1 ovarian 32.9% | OVCAR-3 ovarian 68.4% | HS 578T breast 61.6% | NCI/ADR-RES ovarian 45% | T-47D breast 60.1%
active: A498 renal 8.07% | SR leukemia 9.35%
